This is an account of results in PubChem BioAssay (NCI).

The panel holds about 79,000 compounds, 15% with a hit somewhere; the sample as a whole holds those more often. A number with no mark means an inactive call. Active and inactive are the calls of the source. Rule as the data show it: active = growth inhibition above about 70%; inactive = the rest.

The nature of assay [1]: NCI Yeast Anticancer Drug Screen. Data for the rad50 strain (AID 155).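 Also: 0% = growth of vehicle-only cultures of the same strain.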 Particulars: S. cerevisiae rad50 strain growth inhibition; at 50.0 µM; stronger effect = higher value. In outline: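 Inhibition values express reduced yeast growth in compound-treated cultures relative to vehicle-treated controls.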
Assay [2] in a line: NCI Yeast Anticancer Drug Screen. Data for the mec2-1 strain (AID 157). Particulars: S. cerevisiae mec2-1 strain, at 50.0 µM, stronger effect = higher value. In outline:
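Mutant yeast (mec2-1) grown with compound; growth inhibition relative to vehicle control reported.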

Assay [3] can be described thus: NCI Yeast Anticancer Drug Screen. Data for the sgs1 mgt1 strain (AID 161).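 Also: 0% = growth of cultures given vehicle only.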 Particulars: S. cerevisiae sgs1 mgt1 strain, at 50.0 µM, stronger effect = higher value. The method in brief:
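Compounds are added to genetically altered yeast, and growth is compared with cultures given vehicle alone to give percent inhibition.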

Assay [4] is described as follows: NCI Yeast Anticancer Drug Screen. Data for the cln2 rad14 strain (AID 165).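 Also: 0% = growth equal to vehicle treated cultures.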 Particulars: S. cerevisiae cln2 rad14 strain, at 50.0 µM, stronger effect = higher value. In outline:
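Readout is yeast growth inhibition versus vehicle-treated controls, using a strain with cln2 and rad14 alterations exposed to compound.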

Assay [5] can be described thus: NCI Yeast Anticancer Drug Screen. Data for the bub3 strain (AID 167). To be noted: S. cerevisiae bub3 mutant strain, at 50.0 µM, stronger effect = higher value. The method in brief: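 Steps: expose the mutant yeast strain to compound; grow alongside vehicle-treated cultures; measure growth; express inhibition against the vehicle cultures.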
The nature of assay [6]: NCI Yeast Anticancer Drug Screen. Data for the mlh1 rad18 strain (AID 175). Particulars: S. cerevisiae mlh1 rad18 strain growth inhibition; at 50.0 µM; stronger effect = higher value. In outline:
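Genetically defined yeast (DNA repair-deficient) exposed to compounds; growth inhibition determined relative to vehicle.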

As for `CSC1=Nc2cccnc2Nc2cscc21`, the growth inhibition in assay [1] is -9.25%; in assay [2] it was -6%; in assay [3], 22.1%; in assay [4] it was 9.65%; in assay [5], -3.8%; in assay [6], 25.1%.
Regarding `COC1=C(N(C)C)C(=O)c2ccccc2C1=O`, the growth inhibition in assay [1] was 21.4%; in assay [2], 0.55%; in assay [3] it was 11.4%; in assay [4], 7.3%; in assay [5] it was -15.3%; in assay [6], 4.55%.
On to `CC(C)C(NC(=O)OC(C)(C)C)C(=O)O` (stereo not given), for which the growth inhibition in assay [1] was -11.3%; in assay [2] it was 1.2%; in assay [3], 14.7%; in assay [4] it was -66.3%; in assay [5] it was 9.45%; in assay [6], -6.9%.
For the compound `COc1nc(N)c2[nH]cnc2n1`, the growth inhibition in assay [1] was 0.95%; in assay [2], 21.4%; in assay [3] it was 2.05%; in assay [4], 21.4%; in assay [5] it was 5.15%; in assay [6], 3.4%.
On to `CCOC(=O)C#Cc1ccc(C#CC(=O)OCC)cc1`, for which the growth inhibition is -0.5% in assay [1]; 19.4% in assay [2]; 6.45% in assay [3]; -2.95% in assay [4]; 1.95% in assay [5]; 51% in assay [6].
`O=C1C=CC(=NCl)C=C1`: the growth inhibition in assay [1] is -18.6%; in assay [2], -24.9%; in assay [3], 4.35%; in assay [4], -21.9%; in assay [5], 1.15%; in assay [6], 10.6%.
`CSC1(C)C(=O)Nc2cc([N+](=O)[O-])ccc21` (stereo not given): the growth inhibition is 1.7% in assay [1]; -11.1% in assay [2]; 0.6% in assay [3]; -14.2% in assay [4]; -32.5% in assay [5]; -5.55% in assay [6].
Turning to `NC(=S)NNC(=S)NC(=O)c1ccco1`, the growth inhibition in assay [1] is -39.8%; in assay [2], 5.55%; in assay [3] it was 5.05%; in assay [4], 14.3%; in assay [5], 22.1%; in assay [6] it was -18.7%.
For the compound `Cc1cccc(/C=N/NC(=S)N2CCCCCC2)n1`, the growth inhibition was 89.3% (active) in assay [1]; 93.2% (active) in assay [2]; 92.1% (active) in assay [3]; 92.8% (active) in assay [4]; 92.2% (active) in assay [5]; 89% (active) in assay [6].
As to `Oc1c(C(O)N2CCOCC2)cc(C(O)N2CCOCC2)c(O)c1O` (stereo not given) (tested in a mixture with another compound), the growth inhibition was -3.3% in assay [1]; -11.1% in assay [2]; -17% in assay [3]; -16.2% in assay [4]; -3.15% in assay [5]; 9.75% in assay [6].
Consider `O=C1OC2(c3ccc(O)cc3Oc3cc(O)ccc32)C2C3CCC(O3)C12` (stereo not given), for which the growth inhibition in assay [1] is 52.2%; in assay [2], 38.2%; in assay [3], 42.2%; in assay [4], 27%; in assay [5] it was 37.2%; in assay [6] it was 40.4%.
`COC(=O)/C=C(/C(=O)OC)C1(C)c2cc(C(=O)OC)c(C(=O)OC)c(N)c2C(=N)N1c1ccccc1` (stereo not given): the growth inhibition in assay [1] was -3.75%; in assay [2], 25.9%; in assay [3], 1%; in assay [4], -12.4%; in assay [5], -5.15%; in assay [6], -0.9%.
With `COc1ccc2nc(C3CCCCC3C(=O)O)cc(C)c2c1` (stereo not given), the growth inhibition is -9.2% in assay [1]; -5.35% in assay [2]; -5.8% in assay [3]; -27.1% in assay [4]; -4.3% in assay [5]; -1.45% in assay [6].
In the case of `CC/C=N/Nc1cn[nH]c(=O)c1Cl`, the growth inhibition in assay [1] is -1.3%; in assay [2] it was 0.1%; in assay [3], 9.85%; in assay [4] it was 4.85%; in assay [5], -7.75%; in assay [6], -14.9%.
With `Cc1ccccc1/C=N\N=C\c1ccco1`, the growth inhibition in assay [1] was -0.5%; in assay [2] it was -6.5%; in assay [3], -5.25%; in assay [4], -10.7%; in assay [5], 18.1%; in assay [6] it was 44.6%.
As to `CCOC(=O)C/C(C(=O)O)=C(\C)c1ccc2ccccc2c1`, the growth inhibition in assay [1] was -10.4%; in assay [2] it was 18.1%; in assay [3] it was 20.9%; in assay [4] it was 1.15%; in assay [5], -2.25%; in assay [6] it was -0.85%.
For `COC1(OC)c2no[n+]([O-])c2C(OC)(OC)c2c1no[n+]2[O-]`, the growth inhibition is -11.7% in assay [1]; -4.8% in assay [2]; -6.35% in assay [3]; 19.1% in assay [4]; 20.6% in assay [5]; -4.35% in assay [6].
Regarding `COc1cccc2c1C(=O)c1c(O)c3c(c(O)c1C2=O)CC(O)(C(O)CO)CC3OC1CC(N2CCSCC2)C(O)C(C)O1` (stereo not given), the growth inhibition was 87.7% (active) in assay [1]; 87.5% (active) in assay [2]; 88% (active) in assay [3]; 84% (active) in assay [4]; 85.8% (active) in assay [5]; 90.3% (active) in assay [6].
For the compound `Cc1c(CO)[n+](=O)c2ccccc2n1[O-]`, the growth inhibition is 30.4% in assay [1]; 12.6% in assay [2]; 0.45% in assay [3]; -22.6% in assay [4]; 3.4% in assay [5]; 21.7% in assay [6].
With `O=c1c(-c2ccccc2)coc2ccccc12`, the growth inhibition is -9% in assay [1]; 1.45% in assay [2]; 8.15% in assay [3]; -52% in assay [4]; -14.3% in assay [5]; 0.15% in assay [6].
